The values below come from PubChem BioAssay (Tox21).

Assay [1] is described as follows: qHTS RealTime-Glo MT Cell Viability Assay in HEK293 cells - 0 hour (AID 1224880). Note: top concentration of the series differs between compounds; nearly all actives have a fitted effect of over 45% in size. An outline of the steps:
(§1)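 Viable HEK293 cells reduce a cell-permeant prosubstrate; the product diffuses out and is consumed by NanoLuc in the medium to give light. Compounds went in after a 5 h incubation and plates were read over the treatment course.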

Assay [2] is described as follows: A CellTox Green Cytotoxicity Assay to monitor cytotoxicity in HEK293 cells - 32 hour (AID 1224881). Note: nearly all actives have a fitted effect of over 40% in size. Put shortly: (§2)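 Fluorescence intensity, read at 0, 8, 16, 24, 32 and 40 h of compound treatment, reflected dye binding to DNA of dead HEK293 cells; compounds (23 nL, DMSO) were added 5 h after plating cells with reagent.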
The nature of assay [3]: A CellTox Green Cytotoxicity Assay to monitor cytotoxicity in HepG2 cells - 0 hour (AID 1224882). Note: nearly all actives have a fitted effect of over 35% in size. An outline of the steps:
(§3)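 Using 1536-well format, dye-containing HepG2 suspension was seeded, allowed 5 h at 37 C/5% CO2, dosed by pintool with compounds, positive and negative controls, and imaged for fluorescence across 40 h.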

A short description of assay [4]: A CellTox Green Cytotoxicity Assay to monitor cytotoxicity in HepG2 cells - 32 hour (AID 1224883). Note: nearly all actives have a fitted effect of over 50% in size. Put shortly: as §3
Assay [5] can be described thus: A CellTox Green Cytotoxicity Assay to monitor cytotoxicity in HEK293 cells - 8 hour (AID 1224884). Note: nearly all actives have a fitted effect of over 35% in size. An outline of the steps: as §2
Assay [6] in a line: qHTS RealTime-Glo MT Cell Viability Assay in HepG2 cells - 16 hour (AID 1224885). Note: nearly all actives have a fitted effect of over 50% in size. An outline of the steps:
(§4)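 HepG2 cells (600/well) were dispensed with RealTime-Glo reagents, incubated 5 h at 37 °C, then treated with compounds in DMSO for up to 40 h. Nonlytic NanoLuc luminescence reflecting viable cells was read at each stated time point.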
(In general: qHTS replaces the single test concentration by a dilution series.)

Assay [7] can be described thus: qHTS RealTime-Glo MT Cell Viability Assay in HEK293 cells - 24 hour (AID 1224886). Note: top concentration of the series differs between compounds; nearly all actives have a fitted effect of over 50% in size. An outline of the steps:
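HEK293 cells seeded with NanoLuc/prosubstrate reagent, rested 5 h at 37 C, then dosed and kept at 37 C up to 40 h. Nonlytic real-time luminescence from viable cells read at 0, 8, 16, 24, 32 and 40 h.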

The nature of assay [8]: qHTS RealTime-Glo MT Cell Viability Assay in HEK293 cells - 8 hour (AID 1224887). Note: top concentration of the series differs between compounds; nearly all actives have a fitted effect of over 50% in size. Put shortly: as §1
The nature of assay [9]: A CellTox Green Cytotoxicity Assay to monitor cytotoxicity in HEK293 cells - 16 hour (AID 1224888). Note: nearly all actives have a fitted effect of over 35% in size. Put shortly: as §2
The nature of assay [10]: qHTS RealTime-Glo MT Cell Viability Assay in HepG2 cells - 0 hour (AID 1224889). Note: nearly all actives have a fitted effect of over 50% in size. An outline of the steps:
as §4

A short description of assay [11]: A CellTox Green Cytotoxicity Assay to monitor cytotoxicity in HepG2 cells - 8 hour (AID 1224890). Note: nearly all actives have a fitted effect of over 45% in size. An outline of the steps: as §3
Assay [12] is described as follows: qHTS assay to identify small molecule antagonists of the estrogen receptor alpha (ER-alpha) signaling pathway using the BG1 cell line in the presence of 0.1 nM 17-beta-estradiol - cell viability counter screen (AID 1259241). Note: nearly all actives have a fitted effect of over 40% in size. Put shortly: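 Cells were plated and left 24 hr, compounds in DMSO were pinned in, 17beta-estradiol was added to 0.1 nM final, and after 22 hr CellTiter-Fluor reagent was added for 30 min before fluorescence was read.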

Assay [13] is described as follows: qHTS assay to identify small molecule antagonists of the androgen receptor (AR) signaling pathway using the MDA cell line in the presence of 0.5 nM R1881 - cell viability counter screen (AID 1259242). Note: nearly all actives have a fitted effect of over 45% in size. An outline of the steps: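 Viability of MDA-kb2 cells was multiplexed with the luciferase AR readout; after 16 hr with compounds and R1881 at 0.5 nM final, CellTiter-Fluor fluorescence was recorded.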

For assay [14], the target named is Estrogen receptor (Homo sapiens) (UniProt P03372). The assay is described as follows: qHTS assay to identify small molecule antagonists of the estrogen receptor alpha (ER-alpha) signaling pathway using the BG1 cell line in the presence of 0.1 nM 17-beta-estradiol (AID 1259244). Note: nearly all actives have a fitted effect of over 50% in size. Note: potency is the fitted concentration of half-maximal effect. An outline of the steps:
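Estradiol at 0.1 nM (final) stimulates the endogenous ER-alpha of VM7Luc4E2 cells carrying an ERE-driven luciferase; compounds are co-incubated 22 h at 37C and luciferase output quantified by luminescence.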

The nature of assay [15]: qHTS assay to identify small molecule HDAC inhibitors (AID 1259364).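 Note: wild-type HCT-116 cells with endogenous class I/II HDAC activity; top concentration of the series differs between compounds; nearly all actives have a fitted effect of over 45% in size.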 Put shortly:
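Read-out: luminescence of HDAC-Glo I/II reagent, 30 min RT, reflecting class I/II deacetylase activity in whole HCT-116 cells pre-exposed 2 h to DMSO-dissolved compounds.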

Assay [16] in a line: qHTS assay to identify small molecule HDAC inhibitors - cell viability counter screen (AID 1259365). An outline of the steps:
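Counter screen in wild-type HCT-116 cells: compounds dissolved in DMSO are pin-transferred onto overnight-plated cells and left 2hr at 37C. ATP-based CellTiter-Glo luminescence then measures viable cells.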

The nature of assay [17]: qHTS assay to identify small molecule agonists of the sonic hedgehog signaling (Shh) pathway - cell viability counter screen (AID 1259366). Note: nearly all actives have a fitted effect of over 50% in size. An outline of the steps:
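Cells are plated at 2,000 per well and left 4hr at 37C, 5% CO2 before compound addition. After 23hr of treatment, CellTiter-Fluor reagent is added for 1hr at 37C and fluorescence is measured.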

A short description of assay [18]: qHTS assay to identify small molecule antagonists of the sonic hedgehog signaling (Shh) pathway - cell viability counter screen (AID 1259367). Note: nearly all actives have a fitted effect of over 55% in size. Put shortly: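 NIH/3T3-derived Gli1-Luc reporter cells, 2,000/well, plated 4 hr before compound addition, then stimulated with conditioned medium for 24 hr at 37C. Viability measured in the same wells by CellTiter-Fluor fluorescence, reagent added at 23 hr for 1 hr.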

Assay [19] deals with Androgen receptor (Homo sapiens) (UniProt P10275). Briefly: qHTS assay to identify small molecule antagonists of the androgen receptor (AR) signaling pathway using the MDA cell line in the presence of 0.5 nM R1881 (AID 1259243). Note: nearly all actives have a fitted effect of over 50% in size. Put shortly: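 Reporter cells cultured without CO2 receive test chemicals, then 0.5 nM R1881 final; after 16 hr at 37C, ONE-Glo is added and light output recorded.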

Assay [20] can be described thus: qHTS assay to identify small molecule phospholipidosis (PLD) inducers (AID 1259344; active = well fitted curve in the direction sought with a large enough effect; an effect the other way counts as inactive or inconclusive). An outline of the steps: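 HepG2 cells, 900/well, treated with compound plus LipidTOX Red for 24 h at 37 C; amiodarone positive and DMSO negative controls. Fixed with paraformaldehyde/Hoechst, then high-content imaging scored LipidTOX pit count and integrated intensity per well and per cell.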

Structures are written as SMILES. Inconclusive results are not listed. Active and inactive are the calls of the source. Unless noted, calls come from the whole dose curve; as a rule, active = well fitted curve in the direction sought with a large enough effect in the repeat runs; inconclusive = weak or mixed curves; inactive = no such curve, though single readings can be large; an effect the other way counts as inactive or inconclusive.

Sequence of Estrogen receptor (Homo sapiens) (P03372 whole entry, looked up): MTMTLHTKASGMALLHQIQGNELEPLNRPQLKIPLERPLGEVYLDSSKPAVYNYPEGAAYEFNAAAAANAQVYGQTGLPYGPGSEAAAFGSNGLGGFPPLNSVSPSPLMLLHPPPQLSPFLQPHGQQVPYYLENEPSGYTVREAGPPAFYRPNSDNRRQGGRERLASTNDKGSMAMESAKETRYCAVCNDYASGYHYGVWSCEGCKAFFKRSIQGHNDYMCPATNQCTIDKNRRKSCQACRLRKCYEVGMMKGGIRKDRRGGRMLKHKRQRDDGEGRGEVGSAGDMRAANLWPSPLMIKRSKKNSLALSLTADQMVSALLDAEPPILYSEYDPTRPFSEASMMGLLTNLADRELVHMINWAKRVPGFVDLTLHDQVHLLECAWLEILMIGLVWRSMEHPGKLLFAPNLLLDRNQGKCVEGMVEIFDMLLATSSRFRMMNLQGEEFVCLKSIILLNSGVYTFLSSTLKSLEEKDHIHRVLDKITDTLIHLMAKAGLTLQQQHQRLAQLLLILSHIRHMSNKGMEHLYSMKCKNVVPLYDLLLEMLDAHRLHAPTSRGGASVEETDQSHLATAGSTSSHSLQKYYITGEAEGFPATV
Sequence of Androgen receptor (Homo sapiens) (P10275 whole entry, looked up): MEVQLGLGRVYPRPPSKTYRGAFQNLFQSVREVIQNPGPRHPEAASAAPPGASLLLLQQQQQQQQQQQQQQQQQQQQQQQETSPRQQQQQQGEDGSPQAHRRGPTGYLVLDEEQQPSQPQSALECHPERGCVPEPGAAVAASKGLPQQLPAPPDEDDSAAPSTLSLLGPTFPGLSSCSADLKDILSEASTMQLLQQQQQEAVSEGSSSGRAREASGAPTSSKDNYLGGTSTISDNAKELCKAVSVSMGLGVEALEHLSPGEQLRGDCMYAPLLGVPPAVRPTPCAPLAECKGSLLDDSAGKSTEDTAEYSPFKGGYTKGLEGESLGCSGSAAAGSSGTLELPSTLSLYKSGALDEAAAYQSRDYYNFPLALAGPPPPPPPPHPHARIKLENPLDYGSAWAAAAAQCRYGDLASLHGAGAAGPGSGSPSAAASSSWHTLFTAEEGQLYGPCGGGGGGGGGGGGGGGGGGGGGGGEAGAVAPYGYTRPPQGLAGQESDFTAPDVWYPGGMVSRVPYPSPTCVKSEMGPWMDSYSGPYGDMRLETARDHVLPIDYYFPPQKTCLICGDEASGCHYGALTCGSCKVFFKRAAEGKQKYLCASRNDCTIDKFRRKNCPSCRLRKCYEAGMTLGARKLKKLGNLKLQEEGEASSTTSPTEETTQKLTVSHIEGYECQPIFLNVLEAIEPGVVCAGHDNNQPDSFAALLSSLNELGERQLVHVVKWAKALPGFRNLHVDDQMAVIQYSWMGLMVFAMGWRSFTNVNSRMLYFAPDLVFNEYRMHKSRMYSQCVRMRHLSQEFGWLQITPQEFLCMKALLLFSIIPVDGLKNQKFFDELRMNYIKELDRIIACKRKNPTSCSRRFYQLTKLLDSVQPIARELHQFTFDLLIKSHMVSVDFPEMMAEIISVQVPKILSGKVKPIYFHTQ

Regarding `CCCCCCCCCCCCCCCC(=O)OCC`, the Potency result in assay [1], in assay [2], in [3], in assay [4], in assay [5] and in assay [6] was “inactive” each time. Further, the Potency result in assay [7], in [8], in assay [9], in assay [10], in assay [11] and in assay [12] was “inactive” each time. The Potency entry in assay [13], in assay [14], in assay [15], in assay [16], in assay [17] and in assay [18] was “inactive” each time.

Take `CCCCCCCCCCCSCC(=O)O`: the Potency result in [1], in [2], in assay [3], in assay [4], in [5] and in assay [6] was “inactive” in each case. Moreover, the Potency entry in assay [7], in assay [8], in assay [9], in assay [10], in assay [11] and in assay [12] was “inactive” in each case. Further, the Potency entry in assay [13], in assay [15], in assay [16] and in [17] was “inactive” each time. Besides, the Potency in [14] was 54.5 µM (active).

As to `CCN(CC)c1cccc(O)c1`, the Potency entry in assay [1], in [2], in [3], in assay [4], in assay [5] and in assay [6] was “inactive” each time. For the same compound, the Potency result in [7], in assay [8], in [9], in [10], in [11] and in [12] was “inactive” in each case. Also, the Potency result in assay [13], in [14], in [15], in assay [16], in assay [17] and in assay [18] was “inactive” in each case.

`CCOC(=O)c1ccc(NC(=O)CN2CCCCC2)cc1`: the Potency entry in assay [1], in assay [2], in [3], in [4], in assay [5] and in assay [6] was “inactive” in each case. Also, the Potency result in assay [7], in assay [8], in assay [9], in [10], in assay [11] and in [12] was “inactive” each time. Further, the Potency result in assay [13], in assay [19], in assay [20], in assay [15], in assay [16] and in assay [17] was “inactive” throughout. The Potency result in assay [18] was “inactive”.

For the compound `Cc1ccc(NC(=O)N(C)C)cc1NC(=O)N(C)C`, the Potency entry in assay [1], in [2], in [3], in assay [4], in assay [5] and in assay [6] was “inactive” throughout. Also, the Potency result in assay [7], in [8], in assay [9], in assay [10], in assay [11] and in assay [12] was “inactive” in each case. The Potency entry in assay [13], in assay [14], in assay [16], in assay [17] and in assay [18] was “inactive” in each case.

In the case of `NC(=O)CCCCC(N)=O`, the Potency result in assay [1], in [2], in assay [3], in [4], in assay [5] and in assay [6] was “inactive” throughout. Also, the Potency result in [7], in [8], in assay [9], in assay [10], in [11] and in assay [12] was “inactive” in each case. Further, the Potency result in assay [13], in assay [14], in [15], in assay [16], in [17] and in assay [18] was “inactive” throughout.

For `O=C1CC[C@@H](C(=O)O)N1`, the Potency entry in assay [1], in assay [2], in assay [3], in assay [4], in assay [5] and in assay [6] was “inactive” in each case. Moreover, the Potency result in assay [7], in assay [8], in [9], in assay [10], in [11] and in assay [12] was “inactive” throughout. The Potency result in [13], in assay [19], in [20], in [15], in [16] and in assay [17] was “inactive” in each case.
